Data published in the supplement of paper PMC4166925.
± gives the standard deviation of the averaged measurements. Over roughly 33,000 sequences, “E-score (dimensionless, -0.5 to 0.5)” has its median near -0.049; the highest 2% begin near 0.37. The full list was thinned out, with the highest values kept by preference.

These sequences were tested on T1, PmTbr T-box DNA-binding domain (GST fusion) (assay: PBM E-score of 8-mer (E-score (dimensionless, -0.5 to 0.5)); Tbr is Tbrain of the sea star Patiria miniata (Pm) or the sea urchin Strongylocentrotus purpuratus (Sp); higher = stronger binding preference). Conditions: the construct has about 5 more residues each side.
T1 sequence: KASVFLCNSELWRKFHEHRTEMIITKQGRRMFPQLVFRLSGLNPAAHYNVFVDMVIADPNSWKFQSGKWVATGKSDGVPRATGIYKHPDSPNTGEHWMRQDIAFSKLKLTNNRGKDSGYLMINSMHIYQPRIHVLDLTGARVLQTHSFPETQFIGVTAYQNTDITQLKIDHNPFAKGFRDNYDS
Procedure, shortened: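 Primer extension turned Universal Agilent oligonucleotide arrays double-stranded. They were incubated with 200 nM protein in PBS (pH 7.5); the protein was a GST-fused Tbr T-box DNA-binding domain expressed in BL21 E. coli at 20 °C and purified on glutathione. Every ungapped 8-mer was scored from the scanned, quantified probe intensities, and the Universal PBM Analysis Suite gave each an enrichment E-score averaged over duplicate arrays.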

Sequence | PBM E-score of 8-mer
GAAGCTCC | -0.342 ± 0.041
CAAGTGAC | 0.325 ± 0.021
AAGTGTTC | 0.298 ± 0.012
AACAGTGC | 0.0577 ± 0.058
CTGTTAGA | 0.118 ± 0.0087
ATGCCAAC | 0.0888 ± 0.00082
AAGAATGT | -0.0657 ± 0.011
AAGTGCGT | 0.149 ± 0.039
AAAAGTGA | 0.197 ± 0.059
CCACCTGA | 0.172 ± 0.044
AATGCGAT | 0.024 ± 0.0098
GATAGCCA | -0.257 ± 0.028
TCCCAGCA | 0.0248 ± 0.11
CTTTCACC | 0.14 ± 0.034
ACTGCAGT | 0.185 ± 0.034
AGAGTGTG | 0.34 ± 0.01
CTTCACAC | 0.4785 ± 0.0022
ATGCAATA | -0.341 ± 0.0082
CATAACAA | 0.0483 ± 0.038
ACTTGTCA | 0.4044 ± 0.0039
AGTGCGAG | 0.405 ± 0.021
GTGCTAGA | 0.382 ± 0.0098

Sequence | PBM E-score of 8-mer
CACCTGAC | 0.387 ± 0.018
AGTGTCGA | 0.4188 ± 0.0041
CCCGACAA | 0.208 ± 0.044
CGTGTGCA | 0.0443 ± 0.011
CTGTGTGA | 0.298 ± 0.018
CGATTGCC | -0.0231 ± 0.013
CACAGGTA | 0.163 ± 0.029
GTGTGACA | 0.4709 ± 0.0035
ACCGACAT | 0.0334 ± 0.031
ATGTGCTA | 0.396 ± 0.0083
GCTCTGAC | -0.205 ± 0.092
GACAATCC | 0.106 ± 0.018
ATCTTACC | -0.327 ± 0.021
GAAAATAA | -0.0661 ± 0.086
GCCCACTA | -0.0431 ± 0.011
ATTGGAGG | 0.0195 ± 0.049
GGTGTCAC | 0.481 ± 0.0062
AACACGGT | 0.133 ± 0.049
TGCTAACA | 0.369 ± 0.041
ATTTCACA | 0.426 ± 0.013
GCCATTAC | -0.169 ± 0.06
CATCGCGA | 0.15 ± 0.043

Sequence | PBM E-score of 8-mer
AATTCACA | 0.2798 ± 0.0014
CTGAGAAA | 0.00608 ± 0.019
TTCGCGAA | 0.3702 ± 0.0034
CAGTGTGG | 0.249 ± 0.013
TACCTTGA | 0.00793 ± 0.011
ATAGGCCC | -0.141 ± 0.098
ATCTGTGA | 0.282 ± 0.0073
CACTTGTA | 0.0949 ± 0.008
GGTTGTCA | 0.342 ± 0.0085
AGTGACGA | 0.358 ± 0.016
GGTGTCCA | 0.294 ± 0.021
GATATCCC | -0.147 ± 0.05
GGCAACGA | 0.0835 ± 0.033
ATTTCGAG | 0.09258 ± 0.00026
ATGTGATA | 0.298 ± 0.048
GGTTCTTA | -0.0403 ± 0.11
ACGGTGAC | 0.285 ± 0.0079
CAGGAGAC | -0.136 ± 0.017
CTCGAGGC | -0.039 ± 0.098
AACCTAAC | 0.0221 ± 0.052
CGTGTCCA | 0.00534 ± 0.099
GGGGGTTA | -0.158 ± 0.1

Sequence | PBM E-score of 8-mer
AGCGCGAG | 0.319 ± 0.011
CACCTCCC | 0.423 ± 0.0044
CATTAGAC | -0.177 ± 0.0077
CTATAGAA | -0.129 ± 0.058
ATACCTAC | -0.172 ± 0.0048
TCTGTGAA | 0.253 ± 0.0052
CAGGTGAG | 0.422 ± 0.007
ATTGCTCG | -0.0286 ± 0.034
CGCAGCCA | 0.00214 ± 0.11
ACAACGCA | 0.105 ± 0.03
AGCAACAC | 0.383 ± 0.0078
AGTGAGAC | 0.251 ± 0.023
ACGTGCTA | 0.417 ± 0.019
CTGTTATA | 0.184 ± 0.016
GACACGGC | 0.187 ± 0.038
CACCTTTC | 0.411 ± 0.034
AATGTGCG | 0.27 ± 0.012
CCCACTTC | 0.1799 ± 0.00066
CATGACAA | 0.204 ± 0.047
AGTGCCAC | 0.287 ± 0.014
AATTCTAA | -0.128 ± 0.086
